Source: PubChem
IL1B secr inh = qHTS for Inhibitors of Inflammasome Signaling: IL-1-beta AlphaLISA Primary Screen; THP-1 LPS/ATP IL-1B secretion, AlphaLISA, 16 h; active compounds read low; activity change, % at 57.5 µM; 360,000 tested, 4.7% active; AID 743279, 2014; in the data active means activity change below about -50%; inconclusive means mostly about -30% to -49%; further: on the % scale 0 is the no-effect control and ±100 the full control effect
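THP-1 cells pretreated 1 hr with compounds (up to 57.5 uM final), then stimulated with LPS (250 ng/mL final) plus ATP (1.25 mM final); secreted IL-1B measured by AlphaLISA after 16 hr, decreased signal indicating inhibition.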
HT1080-NT tox = qHTS for induction of synthetic lethality in tumor cells producing 2HG: qHTS for the HT-1080-NT fibrosarcoma cell line | HT-1080-NT fibrosarcoma viability, CellTiter-Glo ATP luminescence, 48 h | Potency, µM (top dose mostly 46.1 µM), inactives show at the highest dose activity, negative = less viability, actives largely listed as cytotoxic | 360,000 tested, 1.6% active | AID 686970, 2013;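 further: NT is the 2HG producing partner of a matched IDH1 knockdown line; potency means the concentration at half of the fitted maximal effect; 0% = DMSO-treated cells and -100% = media-only wells without cells; nearly all actives have a fitted effect of over 55% in size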
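Luminescent CellTiter-Glo readout after 48 hours of compound exposure at 37 degrees C defined viability of HT-1080-NT cells. Activity was normalized to DMSO wells and cell-free media wells; concentration-response curves were fitted and assigned curve classes.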
TGFb SMAD3 inh = qHTS for Inhibitors of TGF-b; 410,000 tested, 1.2% active; Potency, µM (series often up to 46.1 µM), for the others: at the top dose activity, negative = inhibition, hits mostly inhibitors; HepG2 CAGA-GFP TGF-b/SMAD3 reporter, GFP fluorescence, 18 h; TGF-beta stimulated, 500 pg/mL final; further: potency means the concentration at half of the fitted maximal effect; on the % scale 0 is the no-effect control and ±100 the full control effect; nearly all actives have a fitted effect of over 65% in size
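HEPG2 CAGA-GFP, 1000 cells/well; 2 h settle, 37 C; cpd via pin tool; TGF-b 500 pg/mL final; 18 h, 37 C; GFP imaging ex488/em500-530; %Activity normalised to -TGF-b and +DMSO controls; CRC fit, curve class.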
HT1080 IDH1KD tx = qHTS for induction of synthetic lethality in tumor cells producing 2HG: qHTS for the HT-1080-IDH1KD cell line. HT-1080 IDH1 knockdown viability, ATP luminescence, 48 h. Potency, µM (series often up to 46.1 µM), for inactives: at the highest dose activity, negative = toxicity, most hits filed as cytotoxic. 360,000 tested, 2% active. AID 686971, 2013;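 further: potency means the concentration at half of the fitted maximal effect; 0% = DMSO wells and -100% = cell-free medium wells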
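HT-1080-IDH1KD cells (IDH1 knocked down), 750/well in RPMI with 5% FBS, treated with compound 48 h at 37 degrees C. Viability by CellTiter-Glo luminescence, normalised to DMSO and no-cell wells; concentration-response curves classed.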
Giardia killer = Small Molecules that selectively kill Giardia lamblia: qHTS; Giardia lamblia trophozoite viability; activity change, % at 7.66 µM, hits read low; 340,000 tested, 0.15% active; AID 540267, 2011; in the data active means activity change below about -80%; inconclusive means between about -30% and that limit;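 further: parasites exposed to compound for two days anaerobically before the ATP read; on the % scale 0 is the no-effect control and ±100 the full control effect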
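Trophozoite viability was measured as ATP-dependent luminescence, read 15-30 min after reagent addition. Before that, parasites at 100 cells/well were exposed to compounds for 48 h, anaerobically, at 37 deg C.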
HepG2 tox-1 = qHTS for Inhibitors of TGF-b: Cytotox Counterscreen. 410,000 tested, 0.76% active. HepG2 CAGA-GFP viability, ATP luminescence, 18 h. Potency, µM (highest dose often 46.1 µM), for the others: at the top dose activity change, negative = cytotoxicity, actives largely listed as cytotoxic; further: potency means the concentration at half of the fitted maximal effect
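HepG2 CAGA-GFP cells (1000/well, DMEM with 1% FBS) received compound, then TGF-beta at 500 pg/mL final, and were incubated 18 hours at 37 degrees C. Viability was read by CellTiter-Glo luminescence. Media-only wells were set as complete cell-killing and DMSO as no toxicity.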
TGFb confirm = qHTS for Inhibitors of TGF-b: Confirmation of Cherry Picks | shares compounds with TGFb SMAD3 inh | HepG2 CAGA-GFP TGF-b reporter, GFP fluorescence, 18 h; cells stimulated with TGF-beta, 500 pg/mL | Potency, µM (series often up to 46.1 µM), for the others: at the highest dose activity, negative = inhibition, usual class: inhibitors | 1,600 tested, 63% active; further: potency means the concentration at half of the fitted maximal effect; on the % scale 0 is the no-effect control and ±100 the full control effect; nearly all actives have a fitted effect of over 65% in size
HepG2 tox-2 = qHTS for Inhibitors of TGF-b: Cytotox Counterscreen for Cherry Picks; shares compounds with TGFb SMAD3 inh; 1,600 tested, 27% active; AID 720535, 2013; HepG2 CAGA-GFP viability, ATP luminescence, 18 h; cells stimulated with TGF-beta, 500 pg/mL; Potency, µM (titrated, usually from 46.1 µM), for inactives: top-dose activity, negative = cytotoxicity, hits mostly inhibitors; further: potency means the concentration at half of the fitted maximal effect; on the % scale 0 is the no-effect control and ±100 the full control effect; nearly all actives have a fitted effect of over 70% in size
TGFb CCL64 inh = qHTS for Inhibitors of TGF-b: CCL64 Cells Orthogonal Assay for Cherry Picks | Potency, µM (highest dose often 46.1 µM), for the others: at the highest dose activity, negative = inhibition, actives largely listed as inhibitors | shares compounds with TGFb SMAD3 inh | 1,600 tested, 41% active | CCL64 CAGA-GFP reporter, TGF-b stimulated, GFP fluorescence, 18 h; further: potency means the concentration at half of the fitted maximal effect; nearly all actives have a fitted effect of over 65% in size
COP TGFb inh = qHTS for Inhibitors of TGF-b: Hit Validation in HepG2 Cells using COP promoter | Potency, µM (doses to about 46.1 µM), inactives show top-dose activity, negative = inhibition, most hits filed as inhibitors | 1,600 tested, 3% active | shares compounds with TGFb SMAD3 inh | HepG2 COP-GFP TGF-b reporter, GFP fluorescence, 18 h; cells stimulated by added recombinant TGF-beta; further: potency means the concentration at half of the fitted maximal effect; nearly all actives have a fitted effect of over 70% in size
* = called active by the depositor; ? = inconclusive; · = no result given. Compounds with a hit are over-represented: about 6.5% of the library has one in this group of screens. Unless noted, the call rests on the fitted dose curve; in most records, active means well fitted curve in the direction sought with a large enough effect; inconclusive means small, poorly fitted or top-dose-only effect, or another doubt; inactive means no such curve, though single readings can be large; an effect the other way counts as inactive or inconclusive.

SMILES | IL1B secr inh | HT1080-NT tox | TGFb SMAD3 inh | HT1080 IDH1KD tx | Giardia killer | HepG2 tox-1 | TGFb confirm | HepG2 tox-2 | TGFb CCL64 inh | COP TGFb inh
CCN1C(=O)[C@H]2[C@H]3CN=C(SCc4ccc(C)cc4)N3[C@@](Cc3ccccc3)(C(=O)OC)[C@H]2C1=O | -13 | -13% | -29% | -2% | 0 | -26% | · | · | · | ·
CC1CCN(c2nc3ccccn3c(=O)c2C=O)CC1 | 34 | 4% | 0% | -6% | -20 | 3% | · | · | · | ·
NC1=NC[C@H](Cc2ccc(O)cc2)N1CCc1cc(C(F)(F)F)cc(C(F)(F)F)c1 | 10 | -1% | 1.1µM* | 2% | 14 | -4% | 0% | -5% | 3% | 3%
N#Cc1sc2nccc(Nc3ccccc3)c2c1N | 93 | -24% | 4.5µM* | -23% | 1 | -19% | 8.2µM* | 10% | 10% | -3%
Cc1ccc(C(NC(=O)C2CCCCC2)c2c(O)ccc3ccccc23)cc1 (stereo unspecified) | -11 | -23% | 4.5µM* | ? | 5 | 1% | 7.3µM* | ? | 23µM* | 35%
O=S(O)OC1CS(=O)(=O)CC1c1ccccc1 (stereo unspecified) | 28 | 0% | 13% | -1% | -26 | -3% | · | · | · | ·
O=C(CCCN1C(=O)c2cccc3cccc(c23)C1=O)NCc1cccnc1 | ? | -19% | -10% | -8% | 6 | 5% | · | · | · | ·
COc1cc(/C=C/C(=O)c2ccc3c(c2)OCCO3)cc(Br)c1OCC(=O)N(C)C | -104* | 4.6µM* | 4µM* | 3.7µM* | 0 | -175% | 3.7µM* | 3.3µM* | 21µM* | -29%
COc1ccc(-c2sc3ccc(N4CCOCC4)cc3c2C#CCO)cc1 | 0 | -18% | ? | ? | 7 | -47% | · | · | · | ·
COc1cccc(-c2csc(N3CCN(CC(=O)NNC(=O)c4ccc(Br)cc4)CC3)n2)c1 | -24 | ? | -22% | ? | -16 | -54% | · | · | · | ·
COc1ccccc1NC(=O)Nc1nc(C(N)Cc2ccc(Cl)cc2)cs1 (stereo unspecified) | -12 | ? | ? | ? | · | -91% | · | · | · | ·
C(=C\c1ccccc1)/CN1CCN(C(c2ccccc2)c2nnnn2Cc2ccccc2)CC1 (stereo unspecified) | 0 | ? | ? | ? | · | -17% | · | · | · | ·
CCCOc1nnnn1-c1ccccc1 | 0 | 5% | -37% | 12% | 3 | -7% | · | · | · | ·
COc1ccc(-c2cc(NC=O)c3ncc(-c4cnn(C)c4)n3c2)cc1 | 0 | ? | ? | ? | · | -19% | · | · | · | ·
COc1cccc(CNc2nc3cc(-c4ccc(C)cc4)sc3c(=O)n2C)c1OC | 85 | -1% | 10µM* | ? | · | -1% | 2.6µM* | ? | 12µM* | 3%
COc1ccc(NC(=O)CCCSc2nc(-c3ccco3)cc(C(F)(F)F)n2)cc1OC | -21 | -24% | ? | -25% | 13 | -4% | ? | -11% | -28% | 3%
Cc1c(NC(=O)c2cc(-c3cccc(O)c3)on2)c(=O)n(-c2ccccc2)n1C | · | · | -2% | · | · | 1% | · | · | · | ·
CCCCOC(=O)Nc1ccc(S(=O)(=O)Nc2ccc([N+](=O)[O-])cc2)cc1 | 10 | 11% | 7.9µM* | -2% | -17 | -9% | ? | -6% | -14% | -9%
O=C(Nc1ccccn1)c1ccc([N+](=O)[O-])o1 | -92* | ? | 10µM* | ? | -93* | -102% | 16µM* | ? | ? | 22%
Cc1ccc(-c2csc(N3CCN(c4ccc5nc(-c6ccncc6)n(CCN6CCCCC6)c5c4)CC3)n2)cc1 | 6 | 1% | ? | -7% | 5 | -47% | · | · | · | ·
COc1ccc2c(c1)/C(=C\c1cccc(/C=C3/C(=O)Nc4ccc(OC)cc43)n1)C(=O)N2 | -107* | 2.9µM* | 1.3µM* | 3.3µM* | 1 | -37% | 2.9µM* | 2.6µM* | 1.5µM* | 49%
CCC(=O)OCCn1c(=O)c2ccccc2c2ccccc2c1=O | 13 | 3% | 5% | -2% | -4 | -2% | · | · | · | ·
O=C(COC(=O)CN1C(=O)C2CC=CCC2C1=O)Nc1cccc([N+](=O)[O-])c1 (stereo unspecified) | 12 | 17% | 0% | 7% | · | 0% | · | · | · | ·
CCc1ccc(OC2(C)CCN(Cc3ccccc3OC(F)F)C2)cc1 (stereo unspecified) | 11 | ? | -15% | -24% | · | -34% | · | · | · | ·
Cc1ccc(-c2nc(Nc3ccc(O)cc3)c3ccccc3n2)cc1 | -88* | 21µM* | ? | 21µM* | 1 | -119% | ? | ? | 15µM* | 100%
